Results from the supplement of paper PMC8728848.
The sample as a whole holds a higher share of the strongest signals than the screen did.

What was measured:
Test in all cases: glycan array binding signal (z-score within array); higher = stronger binding
Conditions in all cases: glycan notation: IUPAC condensed, linker removed
[1] = target: Fuc(a1-2)Gal(b1-3)GalNAc(b1-3)Gal
Procedure, shortened: (§1)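 The binding signal is a Z-score computed within each array. Data were drawn from 3228 arrays in the Consortium for Functional Glycomics database, restricted to those with a known protein sequence. Scores were averaged over arrays of the same protein sequence at different concentrations or buffers, and over linkers, and negative values can be taken as non-binding.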

[2] = target: Fuc(a1-2)Gal(b1-3)GlcNAc(b1-2)Man(a1-3)[Fuc(a1-2)Gal(b1-3)GlcNAc(b1-2)Man(a1-6)]Man(b1-4)GlcNAc(b1-4)GlcNAc
Procedure, shortened: as §1

[3] = target: Fuc(a1-2)Gal(b1-4)[Fuc(a1-3)]GlcNAc(b1-3)GalNAc
Procedure, shortened: as §1

[4] = target: Fuc(a1-2)Gal6S(b1-3)GlcNAc
Procedure, shortened: as §1

[5] = target: Fuc(a1-2)[Gal(a1-3)]Gal(b1-4)GlcNAc(b1-6)GalNAc
Procedure, shortened: as §1

[6] = target: Fuc(a1-2)[GalNAc(a1-3)]Gal(b1-3)GlcNAc(b1-2)Man(a1-3)[Fuc(a1-2)[GalNAc(a1-3)]Gal(b1-3)GlcNAc(b1-2)Man(a1-6)]Man(b1-4)GlcNAc(b1-4)GlcNAc
Procedure, shortened: as §1

[7] = target: Fuc(a1-2)[GalNAc(a1-3)]Gal(b1-3)GlcNAc(b1-3)GalNAc
Procedure, shortened: as §1

[8] = target: Fuc(a1-2)[GalNAc(a1-3)]Gal(b1-4)Glc
Procedure, shortened: as §1

[9] = target: Fuc(a1-2)[GalNAc(a1-3)]Gal(b1-4)GlcNAc(b1-3)Gal(b1-4)GlcNAc
Procedure, shortened: as §1

[10] = target: Fuc(a1-2)[GalNAc(a1-3)]Gal(b1-4)[Fuc(a1-3)]GlcNAc(b1-3)GalNAc
Procedure, shortened: as §1

[11] = target: Fuc(a1-3)[Gal(b1-4)]GlcNAc(b1-4)Gal(b1-4)[Fuc(a1-3)]GlcNAc
Procedure, shortened: as §1

[12] = target: Fuc(a1-3)[Gal(b1-4)]GlcNAc(b1-6)GalNAc
Procedure, shortened: as §1

[13] = target: Fuc(a1-3)[Gal(b1-4)]GlcNAc6S
Procedure, shortened: as §1

[14] = target: Gal(a1-2)Gal
Procedure, shortened: as §1

[15] = target: Gal(a1-3)Gal(b1-3)GlcNAc(b1-2)Man(a1-3)[Gal(a1-3)Gal(b1-3)GlcNAc(b1-2)Man(a1-6)]Man(b1-4)GlcNAc(b1-4)GlcNAc
Procedure, shortened: as §1

[16] = target: Gal(a1-3)Gal(b1-4)GlcNAc
Procedure, shortened: as §1

[17] = target: Gal(b1-3)Gal
Procedure, shortened: as §1

[18] = target: Gal(b1-3)GlcNAc(b1-2)Man(a1-3)[GlcNAc(b1-4)][Gal(b1-3)GlcNAc(b1-2)Man(a1-6)]Man(b1-4)GlcNAc(b1-4)GlcNAc
Procedure, shortened: as §1

[19] = target: Gal(b1-3)[GlcNAc(b1-6)]GalNAc
Procedure, shortened: as §1

[20] = target: Gal(b1-4)GlcNAc(b1-3)Gal(b1-4)GlcNAc
Procedure, shortened: as §1

[21] = target: Gal(b1-4)GlcNAc(b1-3)GalNAc
Procedure, shortened: as §1

[22] = target: Gal6S(b1-4)Glc
Procedure, shortened: as §1

[23] = target: GalNAc(a1-3)GalNAc(b1-3)Gal(a1-4)Gal(b1-4)Glc
Procedure, shortened: as §1

[24] = target: GalNAc(b1-3)Gal(a1-4)Gal(b1-4)GlcNAc(b1-3)Gal(b1-4)Glc
Procedure, shortened: as §1

[25] = target: GalNAc6S(b1-4)GlcNAc
Procedure, shortened: as §1

[26] = target: GlcNAc(a1-4)Gal(b1-4)GalNAc
Procedure, shortened: as §1

[27] = target: GlcNAc(a1-4)Gal(b1-4)GlcNAc(b1-3)Gal(b1-4)[Fuc(a1-3)]GlcNAc(b1-3)Gal(b1-4)[Fuc(a1-3)]GlcNAc
Procedure, shortened: as §1

[28] = target: GlcNAc(b1-3)Gal(b1-4)GlcNAc
Procedure, shortened: as §1

[29] = target: GlcNAc(b1-3)Gal(b1-4)GlcNAc(b1-3)Gal(b1-4)GlcNAc
Procedure, shortened: as §1

[30] = target: GlcNAc(b1-6)GalNAc
Procedure, shortened: as §1

B1: PitA (Streptococcus oralis), G3F8D8 (protein)
chain: MNIRFDFKKVQIIARRLVTLLAILFLCAPISLLNADSTTEPQTTLHKTITPISGQDDKYELSLDITSKLGTETQTDPLDVVLVADLSGSMQNQDVQSFDGRTISRIDALKNTLRGTNGRKGLIDTILSNSNNRLSMVGFGGKIDNKKVDQYWDGNKWRLFRPYWPYERMTKYYDGVSPWDDANTILGWSNNARAAKTAVYNMSIAGGNSIGTESGIGTGTNIGAGLTLANQLMGSARSNAKKVVILLSDGFANMVYDANGYTIYNYNNEDPNIETAPQWFWDRLNNNLNSLSYSLAPTLDGFYSIKFRYSNNVDSITSLQYYMRQHNASIPNEIFSANDEDQLRDSFKDITDKILPLGIHHVSIKDVLSKYVQLLPNGSSEFRVVKEKDGSSEILIENQVTFDTKTTSEGLVEVTAKFSPNYSLEDGARYVLKFTVTSSQEALDAIAGDKKLEAGDAEGSDVNKLYSNKGASVTYSYGIGNSQTKTKEYSDNPTFKPSDPLTVPVEVEWQGVTGARTVITADQPSNVELKLVQKNKNGGSDNQDYRKTNVNVSKNVSNETRNFEKVAKGYQYDLIAPDVPAFTKEIKNVGTESKPSFKVIYKQLPSLTIKKVLEAENNLNKEFRIKVKLTSPDSKPLNGTFGEITVVNGEAEIRVEKRKRWEGILSYLPRGTHYKVEEEAASTNGYHVTYENQEGDLNKDETSIVTNHKLPSLSVTKKVTGVFANLLKSFKITINIRDAQNSPLNGTYTATVNNKRTPLQFTNGRASIDLNKDQTIKIYGLPLDSHYTVEEESNSSRGYQVSYENQEGKLDGDKSATVTNNKNSVPETGVDFLSSTLMLGIILPLGGIFFTILLGYLVVHRRK
What does the source list for B1?
glycan array binding signal (z-score) [1]: 10.3; glycan array binding signal (z-score) [2]: 0.06; glycan array binding signal (z-score) [3]: 7.27; glycan array binding signal (z-score) [4]: -0.656; glycan array binding signal (z-score) [5]: 0.131; glycan array binding signal (z-score) [6]: -0.473; glycan array binding signal (z-score) [7]: 4.75; glycan array binding signal (z-score) [8]: -0.125; glycan array binding signal (z-score) [9]: -0.715; glycan array binding signal (z-score) [10]: 5.3; glycan array binding signal (z-score) [11]: 0.05; glycan array binding signal (z-score) [12]: 4.67; glycan array binding signal (z-score) [13]: 0.782; glycan array binding signal (z-score) [14]: -0.212; glycan array binding signal (z-score) [15]: 3.83; glycan array binding signal (z-score) [16]: -0.128; glycan array binding signal (z-score) [17]: -0.7; glycan array binding signal (z-score) [18]: 1.74; glycan array binding signal (z-score) [19]: -0.437; glycan array binding signal (z-score) [20]: -0.586; glycan array binding signal (z-score) [21]: -0.575; glycan array binding signal (z-score) [22]: -0.151; glycan array binding signal (z-score) [23]: -0.395; glycan array binding signal (z-score) [24]: 0.654; glycan array binding signal (z-score) [25]: 0.019; glycan array binding signal (z-score) [26]: 5.14; glycan array binding signal (z-score) [27]: 3.75; glycan array binding signal (z-score) [28]: -0.199; glycan array binding signal (z-score) [29]: -0.259; glycan array binding signal (z-score) [30]: 0.138
